13 molecules from PubChem BioAssay (NCATS) can be followed below.

The target of assay [1] is Cytochrome P450 1A2 (Homo sapiens) (UniProt P05177). The experiment in a line: p450-cyp1a2 (AID 410; calls by dose curve; also: potency is read from the fitted curve at half-maximal effect). The gist of the method:
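Human CYP1A2 (20nM) demethylated Luciferin-ME at its Km (100uM) in 100mM KPO4. After 10 min compound preincubation, NADPH regeneration ran the reaction 60 min at room temperature. Luciferin was read by luminescence, normalized to 57 uM furafylline.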

Assay [2] deals with Mitogen-activated protein kinase 10 (Mus musculus) (UniProt Q61831). The experiment in a line: JNK3 AlphaScreen Assay (AID 530; active = well fitted curve in either direction with a large enough effect, not every such curve was filed as active;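 also: kinase came from lysate of stimulated human HepG2 cells; signal reports phosphorylation of biotinylated GST-cJun 1-79 at Ser73 with 10 µM ATP; series mostly up to about 57 µM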). Summed up:
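JNK3 came from HepG2 lysates pre-activated with IL-1beta and TNF-alpha and phosphorylated biotinylated GST-cJun (1-79) at 10 uM ATP, pH 7.6, room temperature. Compounds were titrated. AlphaScreen signal used anti-phospho-cJun (Ser73) antibody.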
A general note: In Alpha technology, singlet oxygen from a donor bead excites a nearby acceptor bead.

Assay [3] deals with 3',5'-cyclic-AMP phosphodiesterase 4B (Homo sapiens) (UniProt Q07343). Briefly: qHTS Assay for Inhibitors of PDE-IV (AID 607; active = well fitted activation curve with a large enough effect in the main read-out, with a control signal flat, not every such curve was filed as active). The gist of the method:
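The readout is membrane depolarisation from a cAMP-sensing CNG channel, detected with a potential dye at ex 535/em 590. Cells were HEK293-derived (endogenous PDE-IV) at 1000 cells/well, titrated up to 22.9 uM final.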
Background: In qHTS, concentration-response curves come from the screen itself.

Assay [4] has as its target Cytochrome P450 2C9 (Homo sapiens) (UniProt P11712). The experiment in a line: qHTS Assay for Inhibitors and Substrates of Cytochrome P450 2C9 (AID 883). Also: potency is read from the fitted curve at half-maximal effect; nearly all actives have a fitted effect of over 60% in size. Summed up: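 Human CYP2C9 (10nM) hydroxylated Luciferin-H (100uM, at its KM) to luciferin in 25mM KPO4. Compound was preincubated 10 min at 37C, then NADPH regeneration started a 60 min reaction at 37C. Luminescence was read after detection reagent, normalized to 57uM sulphaphenazole.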

The target in assay [5] is Cytochrome P450 3A4 (Homo sapiens) (UniProt P08684). Briefly: qHTS Assay for Inhibitors and Substrates of Cytochrome P450 3A4 (AID 884). Also: potency is read from the fitted curve at half-maximal effect; nearly all actives have a fitted effect of over 50% in size. Summed up:
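20 nM human CYP3A4 with 25 uM Luciferin-PPXE (at KM) in 200 mM KPO4, preincubated 10 min with compound; NADPH regeneration started a 60 min RT reaction. Luciferin detected by luminescence, normalized to 57 uM ketoconazole as full inhibition.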

Assay [6] shares this target. Briefly: qHTS Assay for Activators of Cytochrome P450 3A4 (AID 885). Also: nearly all actives have a fitted effect of over 65% in size. The gist of the method:
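Steps: enzyme/substrate mix dispensed; compound added, 10 min RT; NADPH regeneration solution added, 60 min RT; luciferin detection buffer stops reaction; 20 min later luminescence measured.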

In assay [7] the target is Cytochrome P450 2D6 (Homo sapiens) (UniProt P10635). The experiment in a line: qHTS Assay for Inhibitors and Substrates of Cytochrome P450 2D6 (AID 891). Also: potency is read from the fitted curve at half-maximal effect; nearly all actives have a fitted effect of over 60% in size. Summed up:
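Human CYP2D6 (5 nM) with 30 uM Luciferin-ME EGE (at Km) in 100 mM KPO4, compound preincubated 10 min, then NADPH regeneration system for 60 min at room temperature. Luciferin read by luminescence; normalized to 1.43 uM quinidine.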

Assay [8] has as its target Cytochrome P450 2C19 (Homo sapiens) (UniProt P33261). The experiment in a line: qHTS Assay for Inhibitors and Substrates of Cytochrome P450 2C19 (AID 899). Also: potency is read from the fitted curve at half-maximal effect; nearly all actives have a fitted effect of over 60% in size. The gist of the method:
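Human CYP2C19 (5nM) with Luciferin-H EGE at 10uM (its KM) in 50mM KPO4 was preincubated with compound for 10 min at 37C. NADPH regeneration started a 60 min 37C reaction. Luciferin was read by luminescence, normalized to 57uM ketoconazole.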

Inconclusive results are not listed. Active and inactive are the calls of the source. Unless noted, calls follow the shape of the dose curve; as a rule, active = well fitted curve in the direction sought with a large enough effect; inconclusive = small, poorly fitted or top-dose-only effect, or another doubt; inactive = no such curve, though single readings can be large; an effect the other way counts as inactive or inconclusive.

Chain of Cytochrome P450 2C9 (Homo sapiens) (P11712 whole entry, looked up): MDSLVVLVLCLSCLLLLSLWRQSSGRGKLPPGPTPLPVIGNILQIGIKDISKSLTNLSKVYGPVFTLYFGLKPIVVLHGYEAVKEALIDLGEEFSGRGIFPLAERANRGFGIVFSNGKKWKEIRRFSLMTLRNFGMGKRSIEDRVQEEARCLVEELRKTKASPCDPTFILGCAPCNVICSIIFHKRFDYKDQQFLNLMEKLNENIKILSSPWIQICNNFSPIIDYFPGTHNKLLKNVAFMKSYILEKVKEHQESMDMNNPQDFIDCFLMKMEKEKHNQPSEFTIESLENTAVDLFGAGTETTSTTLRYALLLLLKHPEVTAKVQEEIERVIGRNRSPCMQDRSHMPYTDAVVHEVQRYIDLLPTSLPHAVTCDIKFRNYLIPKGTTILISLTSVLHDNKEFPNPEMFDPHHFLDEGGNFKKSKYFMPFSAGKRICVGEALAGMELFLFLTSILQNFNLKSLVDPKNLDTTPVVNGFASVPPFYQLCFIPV
Chain of 3',5'-cyclic-AMP phosphodiesterase 4B (Homo sapiens) (Q07343 whole entry, looked up): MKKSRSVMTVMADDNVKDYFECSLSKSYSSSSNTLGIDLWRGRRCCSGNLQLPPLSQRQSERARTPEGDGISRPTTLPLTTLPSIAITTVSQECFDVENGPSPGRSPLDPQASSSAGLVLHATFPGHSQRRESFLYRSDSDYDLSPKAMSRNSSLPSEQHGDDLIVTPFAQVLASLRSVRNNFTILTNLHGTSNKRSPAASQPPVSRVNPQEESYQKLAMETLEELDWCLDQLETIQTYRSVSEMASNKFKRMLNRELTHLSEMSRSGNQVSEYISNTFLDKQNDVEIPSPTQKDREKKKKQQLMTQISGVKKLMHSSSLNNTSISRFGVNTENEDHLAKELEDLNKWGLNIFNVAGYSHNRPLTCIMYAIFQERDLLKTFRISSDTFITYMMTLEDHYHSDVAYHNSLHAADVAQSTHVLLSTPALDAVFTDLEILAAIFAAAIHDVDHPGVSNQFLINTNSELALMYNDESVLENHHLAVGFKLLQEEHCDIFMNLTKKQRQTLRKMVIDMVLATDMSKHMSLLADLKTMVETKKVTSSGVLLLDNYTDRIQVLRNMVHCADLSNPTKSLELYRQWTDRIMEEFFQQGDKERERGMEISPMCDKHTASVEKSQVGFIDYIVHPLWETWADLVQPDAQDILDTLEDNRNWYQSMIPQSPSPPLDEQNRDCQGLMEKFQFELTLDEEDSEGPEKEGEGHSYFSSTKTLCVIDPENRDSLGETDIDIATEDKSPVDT
Chain of Cytochrome P450 3A4 (Homo sapiens) (P08684 whole entry, looked up): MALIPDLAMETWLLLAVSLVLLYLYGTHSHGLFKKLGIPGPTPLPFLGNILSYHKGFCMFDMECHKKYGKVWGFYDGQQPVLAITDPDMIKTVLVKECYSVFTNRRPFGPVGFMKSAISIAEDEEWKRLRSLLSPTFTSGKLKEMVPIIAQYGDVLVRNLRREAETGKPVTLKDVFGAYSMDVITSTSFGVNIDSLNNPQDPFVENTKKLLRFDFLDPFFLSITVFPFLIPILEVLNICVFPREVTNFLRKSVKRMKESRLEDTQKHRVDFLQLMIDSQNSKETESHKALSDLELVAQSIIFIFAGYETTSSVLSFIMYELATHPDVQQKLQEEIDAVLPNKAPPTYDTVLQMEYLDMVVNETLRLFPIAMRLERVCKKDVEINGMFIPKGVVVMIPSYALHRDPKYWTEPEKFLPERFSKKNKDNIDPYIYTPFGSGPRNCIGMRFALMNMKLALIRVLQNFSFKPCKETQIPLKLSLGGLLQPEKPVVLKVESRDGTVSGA
Chain of Cytochrome P450 2C19 (Homo sapiens) (P33261 whole entry, looked up): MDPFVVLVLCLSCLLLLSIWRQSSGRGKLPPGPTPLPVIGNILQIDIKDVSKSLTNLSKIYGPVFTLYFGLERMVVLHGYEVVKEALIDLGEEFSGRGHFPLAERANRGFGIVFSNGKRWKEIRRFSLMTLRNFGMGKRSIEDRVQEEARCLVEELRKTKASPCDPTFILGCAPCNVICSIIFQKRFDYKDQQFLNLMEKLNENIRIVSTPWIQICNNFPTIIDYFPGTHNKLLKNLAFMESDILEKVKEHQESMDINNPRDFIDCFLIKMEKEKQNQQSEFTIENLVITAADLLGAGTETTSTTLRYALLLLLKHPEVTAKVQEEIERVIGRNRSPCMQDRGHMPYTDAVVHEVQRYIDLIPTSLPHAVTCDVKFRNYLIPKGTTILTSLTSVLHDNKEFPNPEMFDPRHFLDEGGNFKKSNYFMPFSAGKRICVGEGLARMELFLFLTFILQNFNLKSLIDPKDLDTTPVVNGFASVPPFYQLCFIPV
Chain of Cytochrome P450 1A2 (Homo sapiens) (P05177 whole entry, looked up): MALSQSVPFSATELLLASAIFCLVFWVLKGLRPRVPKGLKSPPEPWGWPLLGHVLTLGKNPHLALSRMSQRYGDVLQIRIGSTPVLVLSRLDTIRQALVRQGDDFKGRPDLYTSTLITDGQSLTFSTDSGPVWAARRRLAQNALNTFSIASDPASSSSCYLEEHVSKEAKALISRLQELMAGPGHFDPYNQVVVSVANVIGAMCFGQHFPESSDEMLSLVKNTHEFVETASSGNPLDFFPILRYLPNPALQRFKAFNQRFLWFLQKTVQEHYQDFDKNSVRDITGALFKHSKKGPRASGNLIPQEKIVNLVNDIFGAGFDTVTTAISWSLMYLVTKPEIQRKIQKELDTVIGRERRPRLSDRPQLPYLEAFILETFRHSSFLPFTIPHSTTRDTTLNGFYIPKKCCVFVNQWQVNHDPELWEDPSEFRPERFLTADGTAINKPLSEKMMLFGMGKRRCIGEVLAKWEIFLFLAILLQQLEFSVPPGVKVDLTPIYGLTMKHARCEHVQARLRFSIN
Chain of Cytochrome P450 2D6 (Homo sapiens) (P10635 whole entry, looked up): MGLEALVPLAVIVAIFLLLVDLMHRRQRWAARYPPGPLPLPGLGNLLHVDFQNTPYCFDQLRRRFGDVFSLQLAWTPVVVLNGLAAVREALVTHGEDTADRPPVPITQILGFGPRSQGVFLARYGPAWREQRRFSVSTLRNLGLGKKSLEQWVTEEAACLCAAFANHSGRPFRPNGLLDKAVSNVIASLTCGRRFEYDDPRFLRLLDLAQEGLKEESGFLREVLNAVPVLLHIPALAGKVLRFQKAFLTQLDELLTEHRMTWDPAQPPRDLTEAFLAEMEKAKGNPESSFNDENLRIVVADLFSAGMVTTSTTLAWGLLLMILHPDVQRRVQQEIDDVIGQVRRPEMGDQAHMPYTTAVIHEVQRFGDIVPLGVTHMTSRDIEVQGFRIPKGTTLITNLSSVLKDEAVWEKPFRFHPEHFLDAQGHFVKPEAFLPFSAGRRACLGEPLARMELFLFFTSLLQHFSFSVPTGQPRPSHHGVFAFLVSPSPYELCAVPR

Take `COC(=O)N[C@H](c1ccccc1)[C@@]1(C)C[C@@H]1[C@@H](C)C(=O)Nc1ccc2ccccc2c1`: the Potency in assay [1] is 12.6 µM (active); in assay [4] it was 3.98 µM (active); in assay [5], 0.199 µM (active); in assay [7] it was 0.0316 µM (active); in assay [8] it was 3.16 µM (active). Besides, the Potency result in assay [2], in assay [3] and in assay [6] was “inactive” each time.
Turning to `COC(=O)[C@@]1(Cc2ccccc2)[C@H]2c3cc(C(=O)N4CCCC4)n(Cc4ccc(OC)c(OC)c4)c3C[C@H]2CN1C(=O)c1ccccc1`, the Potency entry in assay [1], in assay [2], in assay [3] and in assay [6] was “inactive” in each case. Further, the Potency in assay [4] and in assay [5] was 1.26 µM (active) each time.
Take `CCCCCC1=C2CNC(CC(C)C)(C(=O)OC)C=C2C(C)C1=O` (stereo not given): the Potency was 25.1 µM (active) in assay [1], 3.16 µM (active) in assay [4] and 5.01 µM (active) in assay [7]. Also, the Potency entry in assay [2], in assay [3] and in assay [6] was “inactive” throughout.
In the case of `CCC#CCOCC(=O)Nc1ccccc1`, the Potency in assay [1] is 25.1 µM (active). Further, the Potency result in assay [2] and in assay [3] was “inactive” in each case.
With `C[C@@H](C(=O)Cc1ccc2ccccc2c1)[C@@H]1C[C@@]1(C)[C@@H](NP(=O)(c1ccccc1)c1ccccc1)c1ccccc1`, the Potency in assay [1] is 10 µM (active); in assay [4], 3.16 µM (active). Besides, the Potency result in assay [2], in assay [3] and in assay [6] was “inactive” throughout.
For the molecule `O=C(Nc1ccc2ccccc2c1)[C@H]1C[C@@H]1[C@H](NP(=O)(c1ccccc1)c1ccccc1)c1ccccc1`, the Potency was 10 µM (active) in assay [1], 3.16 µM (active) in assay [4], 2.51 µM (active) in assay [5] and 3.16 µM (active) in assay [8]. Besides, the Potency entry in assay [2], in assay [3] and in assay [6] was “inactive” throughout.
Turning to `COC(=O)[C@@]1(Cc2ccc(F)cc2)[C@H]2c3cc(C(=O)N4CCCC4)n(Cc4ccc(OC(F)(F)F)cc4)c3C[C@H]2CN1C(=O)c1ccccc1`, the Potency entry in assay [1], in assay [2], in assay [3] and in assay [6] was “inactive” each time. Also, the Potency in assay [4] is 6.31 µM (active); in assay [5], 2.51 µM (active).
In the case of `COC(=O)[C@@]1(Cc2ccc(OC)cc2)[C@H]2c3cc(C(=O)N4CCCC4)n(Cc4cc(F)cc5c4OCOC5)c3C[C@H]2CN1C(=O)c1ccccc1`, the Potency result in assay [1], in assay [2], in assay [3] and in assay [6] was “inactive” in each case. For the same molecule, the Potency is 6.31 µM (active) in assay [4] and 2.51 µM (active) in assay [5].
Turning to `CC(=O)N[C@@H](c1ccccc1)[C@]1(C)C[C@H]1[C@@H](C)C(=O)Nc1ccc2ccccc2c1`, the Potency in assay [1] was 12.6 µM (active); in assay [4], 6.31 µM (active); in assay [5], 7.94 µM (active). Besides, the Potency result in assay [2], in assay [3] and in assay [6] was “inactive” each time.
For the molecule `COC(=O)[C@@]1(Cc2ccc(F)cc2)[C@H]2c3cc(C(=O)N4CCCC4)n(Cc4cccc5ccccc45)c3C[C@H]2CN1C(=O)c1ccccc1`, the Potency in assay [1] is 15.8 µM (active); in assay [4], 1.58 µM (active); in assay [5] it was 2 µM (active). Also, the Potency result in assay [2], in assay [3] and in assay [6] was “inactive” each time.
With `COC(=O)[C@@]1(Cc2ccc(F)cc2)[C@H]2c3cc(C(=O)N4CCCC4)n(CCO)c3C[C@H]2CN1C(=O)c1ccccc1`, in assay [1], the Potency is 25.1 µM (active). Besides, the Potency result in assay [2] and in assay [3] was “inactive” throughout.
Turning to `C[C@@H](C(=O)NCCc1c[nH]c2ccccc12)[C@@H]1C[C@@]1(C)[C@@H](NC(=O)OCc1ccccc1)c1ccccc1`, the Potency is 12.6 µM (active) in assay [1], 2.51 µM (active) in assay [4], 3.16 µM (active) in assay [5] and 0.794 µM (active) in assay [8]. The Potency entry in assay [2], in assay [3] and in assay [6] was “inactive” each time.
Regarding `Cc1cc(C(=O)N[C@@H](c2ccccc2)[C@]2(C)C[C@H]2[C@@H](C)C(=O)Nc2ccc3ccccc3c2)n(C)n1`, the values for the Potency in assay [1], in assay [4] and in assay [5] were 12.6 µM (active), 3.98 µM (active) and 0.794 µM (active), respectively. Further, the Potency result in assay [2], in assay [3] and in assay [6] was “inactive” throughout.
